The nature of assay [1]: qHTS assay to identify small molecule agonists of the vitamin D receptor (VDR) signaling pathway - cell viability counter screen (AID 743224; active = well fitted curve in the direction sought with a large enough effect in the repeat runs; an effect the other way counts as inactive or inconclusive; note: nearly all actives have a fitted effect of over 50% in size; note: potency is the fitted concentration of half-maximal effect). In outline: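 Cells: VDR-bla, 2,000/well, settled 4 h. Treatment: compounds in DMSO, 16 h, 37C/5% CO2. Readout: CellTiter-Glo luminescence after 30 min RT.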
(In general: qHTS replaces the single test concentration by a dilution series.)

Assay [2] in a line: qHTS assay to identify small molecule antagonists of the vitamin D receptor (VDR) signaling pathway - cell viability counter screen (AID 743225; active = well fitted curve in the direction sought with a large enough effect in the repeat runs; an effect the other way counts as inactive or inconclusive; note: nearly all actives have a fitted effect of over 50% in size; note: potency is the fitted concentration of half-maximal effect). In a few lines:
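Luminescent cell viability (CellTiter-Glo) in VDR-bla HEK 293T cells after 16 h compound exposure at 37C in the presence of 3 nM final 1-alpha,25-dihydroxy vitamin D3.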

Assay [3] is described as follows: qHTS assay to identify small molecule agonists of the NFkB signaling pathway (AID 1159509; active = well fitted curve in the direction sought with a large enough effect in the signal ratio in the repeat runs, not every such curve was filed as active; the % refers to the signal ratio; note: series mostly up to about 61 µM). In outline:
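Agonist activity was read as beta-lactamase-driven FRET change (460 and 530 nm emission, 405 nm excitation) following 1.5 hr substrate loading at room temperature. Beforehand, ME-180 NFkB-bla reporter cells were treated with compounds for 5 hr at 37 C.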

Assay [4] in a line: qHTS assay to identify small molecule agonists of the NFkB signaling pathway - cell viability counter screen (AID 1159515). Note: series mostly up to about 61 µM; nearly all actives have a fitted effect of over 55% in size. In outline:
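Cells are seeded (2,000 NFkB-bla ME-180 per well), rested overnight, and dosed with DMSO-dissolved compounds for 5 hr at 37 C. Viability is then read by CellTiter-Glo luminescence after 30 min at room temperature.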

A short description of assay [5]: qHTS assay to identify small molecule agonists of the endoplasmic reticulum stress response signaling pathway (AID 1159516; active = well fitted activation curve with a large enough effect in the signal ratio in the repeat runs, not every such curve was filed as active; the % refers to the signal ratio). In a few lines:
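Cells are seeded at 1,500 per well and incubated overnight. Compounds in DMSO are added for 5 hr at 37 C, then beta-lactamase FRET substrate for 2 hr at room temperature, and fluorescence at 460 and 530 nm is measured.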

Assay [6] can be described thus: qHTS assay to identify small molecule agonists of the endoplasmic reticulum stress response signaling pathway - cell viability counter screen (AID 1159517).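 Note: HeLa cells carrying an ER stress response element beta-lactamase reporter; series mostly up to about 61 µM; nearly all actives have a fitted effect of over 50% in size.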 In a few lines: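 Cpd-treated ESRE-bla HeLa (5 hr, 37 C) → LiveBLAzer 2 hr RT → CellTiter-Glo 30 min RT → luminescence.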
Assay [7] concerns the target Nuclear receptor ROR-gamma (Homo sapiens) (UniProt P51449). As to the kind of experiment: qHTS assay to identify small molecule antagonists of the retinoid-related orphan receptor gamma (ROR-gamma) signaling pathway (AID 1159521; active = well fitted curve in the direction sought with a large enough effect in the repeat runs; an effect the other way counts as inactive or inconclusive; note: nearly all actives have a fitted effect of over 50% in size; note: potency is the fitted concentration of half-maximal effect). In outline: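 CHO cells expressing RORγ under a TET-on promoter, luciferase under RORE control. Dox 1 uM final, 16 h; compounds added 2 h prior. Luminescence decrease measured.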

A short description of assay [8]: qHTS assay to identify small molecule agonists of the AP-1 signaling pathway - cell viability counter screen (AID 1159525). Note: nearly all actives have a fitted effect of over 55% in size. In outline: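 Each titration point was normalised to DMSO and tetra n-octyl ammonium bromide controls. The read was Cell Titer Glo luminescence after 30 min at RT, following 5 h compound exposure of ME-180 AP-1-bla cells at 37 °C.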
Assay [9] can be described thus: qHTS assay to identify small molecule agonists of the AP-1 signaling pathway (AID 1159526).
A short description of assay [10]: qHTS assay to identify small molecule antagonists of the retinoid-related orphan receptor gamma (ROR-gamma) signaling pathway - cell viability counter screen (AID 1159520; active = well fitted curve in the direction sought with a large enough effect in the repeat runs; an effect the other way counts as inactive or inconclusive; note: nearly all actives have a fitted effect of over 50% in size). In a few lines: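 Tet-on ROR gamma CHO cells (1,000/well) were plated 4 hr, given compounds in DMSO for 2 hr at 37 C, then induced with 1 uM final doxycycline for 16 hr. Viability was read as ATP by CellTiter-Glo luminescence after 30 min.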

Inconclusive results are not listed. The source made the active and inactive calls. Unless noted, calls come from the whole dose curve.

Turning to `Cl/C=C\C[N+]12CN3CN(CN(C3)C1)C2`, the Potency result in assay [1], in [2], in [4], in assay [6], in assay [7] and in [8] was “inactive” in each case. Also, the result in assay [3], in assay [5] and in assay [9] was inactive.
In the case of `Cc1cc(=O)[nH]o1`, the Potency entry in assay [1], in [4], in assay [10], in [7] and in assay [8] was “inactive” each time. In addition, the call in assay [3], in [5] and in [9] was inactive.
Regarding `COCC(C)N(C(=O)CCl)c1c(C)csc1C` (stereo not given), the outcome in assay [3] and in assay [5] was inactive. The Potency entry in assay [4], in assay [6], in [10] and in [8] was “inactive” each time.
On to `CCCCNP(N)(N)=S`, for which the Potency result in [1], in [2], in assay [4], in assay [6], in assay [10] and in assay [8] was “inactive” each time. Besides, the outcome in [3] and in assay [5] was inactive.
For the compound `ClP(Cl)(Cl)(Cl)Cl`, the Potency entry in assay [1], in [2], in assay [4], in assay [6] and in assay [8] was “inactive” throughout. Further, the compound was classed as inactive in assay [3], in assay [5] and in assay [9].
For `C/C=C/C=O`, the Potency entry in assay [1], in [4], in assay [10], in [7] and in assay [8] was “inactive” each time. Moreover, the call in assay [3], in assay [5] and in [9] was inactive.
As to `CN1[C@@H]2CC[C@H]1CC(OC(=O)c1cc(Cl)cc(Cl)c1)C2` (stereo not given in full), the Potency entry in assay [1], in [2], in [4], in [6], in [10] and in assay [8] was “inactive” each time. Also, the compound was classed as inactive in [3], in assay [5] and in assay [9].
For the compound `O=[Se]=O`, the Potency result in assay [1], in assay [2], in assay [4], in assay [6] and in assay [8] was “inactive” throughout. The call in assay [3], in [5] and in [9] was inactive.
Take `O=C(OC1CCCCC1)c1ccccc1C(=O)OC1CCCCC1`: the Potency in assay [1] was 46 µM (active); in assay [2], 32.6 µM (active). The compound was called inactive in assay [3], in assay [5] and in assay [9]. Moreover, the Potency result in assay [4], in [6], in [10] and in [8] was “inactive” each time.
Take `N#CCC#N`: the Potency entry in assay [1], in assay [4], in assay [6] and in assay [8] was “inactive” throughout. Also, the compound was classed as inactive in assay [3] and in assay [5]. Further, in assay [7], the Potency was 27.3 µM (active).
Regarding `O=C(N[C@H](c1ccccc1)[C@@H]1CN2CCC1CC2)c1c(Cl)ccc(C(F)(F)F)c1Cl`, the Potency entry in assay [2], in assay [4], in assay [6], in assay [10] and in assay [8] was “inactive” in each case. In addition, the compound was classed as inactive in [3] and in assay [5].
Take `COc1ccc(-c2ccccc2)cc1NNC(=O)OC(C)C`: the values for the Potency in assay [1] and in [2] were 57.2 µM (active) and 51 µM (active), respectively. Further, the compound was classed as inactive in [3], in assay [5] and in assay [9]. The Potency entry in [4], in assay [6], in assay [10] and in assay [8] was “inactive” each time.
As to `CCc1ccc(C(=O)NN(C(=O)c2cc(C)cc(C)c2)C(C)(C)C)cc1`, the Potency entry in assay [1], in assay [4], in assay [6], in assay [10] and in assay [8] was “inactive” each time. Moreover, the call in assay [3], in assay [5] and in [9] was inactive.
For the compound `CCCCCCCCOC(=O)c1ccc(C(=O)OCCCCCCCC)c(C(=O)OCCCCCCCC)c1`, the Potency entry in assay [1], in assay [4], in assay [6], in assay [10] and in [8] was “inactive” each time. In addition, the outcome in assay [3], in assay [5] and in assay [9] was inactive.
With `CN1C[C@H](CNC(=O)OCc2ccccc2)C[C@@H]2c3cccc4c3c(cn4C)C[C@H]21`, the Potency result in assay [1], in [2], in [4], in [6], in assay [10] and in assay [8] was “inactive” each time. The outcome in [3] and in assay [5] was inactive.
Consider `CCOc1nc(F)cc2nc(S(=O)(=O)Nc3c(Cl)cccc3Cl)nn12`, for which the Potency result in [1], in assay [2], in assay [4], in assay [6], in [10] and in [8] was “inactive” each time. Further, the outcome in assay [3], in assay [5] and in assay [9] was inactive.
With `Clc1ccc(C2(Cn3cncn3)CC(Br)CO2)c(Cl)c1` (stereo not given), the Potency entry in assay [1], in [4], in [6], in [10] and in assay [8] was “inactive” in each case. Also, the compound was classed as inactive in [3], in [5] and in [9].
On to `N#Cc1ccc(Cl)cc1`, for which the Potency result in assay [1], in assay [2], in [4], in [6], in assay [7] and in assay [8] was “inactive” throughout. Also, the compound was called inactive in assay [3], in [5] and in assay [9].
As for `NC(=O)CI`, the Potency entry in [1], in [4], in assay [6] and in [8] was “inactive” throughout. Further, the call in [3] and in assay [5] was inactive.
`CCOP(=S)(Oc1ccc([N+](=O)[O-])cc1)c1ccccc1` (stereo not given): the Potency result in assay [1], in assay [2], in [4], in assay [6], in assay [10] and in [8] was “inactive” throughout. Further, the compound was classed as inactive in assay [3], in [5] and in assay [9].
Take `COc1nn(CSP(=S)(OC)OC)c(=O)s1`: in [3], the compound was called inactive.
Consider `CCCC(Cn1cncn1)c1ccc(Cl)cc1Cl` (stereo not given), for which the Potency entry in assay [1], in assay [4], in assay [6] and in assay [8] was “inactive” throughout. In addition, the compound was called inactive in assay [3] and in assay [5].
With `CC(=O)[C@H]1CC[C@H]2[C@@H]3CC[C@H]4C[C@](C)(O)CC[C@]4(C)[C@H]3CC[C@]12C`, the Potency result in assay [1], in assay [2], in [4], in [6], in [10] and in assay [8] was “inactive” throughout. In addition, the call in [3] and in [5] was inactive.
Take `CCOP(=S)(OCC)SCSCC`: the Potency entry in assay [1], in assay [4], in [6], in [10] and in [8] was “inactive” throughout. Besides, the compound was classed as inactive in assay [3], in assay [5] and in assay [9].
On to `C[C@]12CC[C@H]3[C@@H](CCC4=CC(=O)CC[C@@H]43)[C@@H]1CC[C@@H]2OC(=O)CCC1CCCCC1`, for which the Potency entry in assay [1], in assay [4], in assay [6], in assay [10] and in [8] was “inactive” each time. The result in assay [3], in [5] and in [9] was inactive.
As for `Nc1ccc([N+](=O)[O-])cc1[N+](=O)[O-]`, the Potency result in assay [1], in assay [2], in assay [4], in [6] and in assay [8] was “inactive” each time. Besides, the outcome in [3], in assay [5] and in assay [9] was inactive.
Consider `CC(C)O.CC(C)O.OCCN(CCO)CCO.OCCN(CCO)CCO.[Ti]`, for which the Potency entry in assay [1], in [4], in assay [6], in assay [10] and in assay [8] was “inactive” throughout. Moreover, the compound was called inactive in [3] and in [5].
`COC(C)(C)CCC[C@H](C)C/C=C/C(C)=C/C(=O)OC(C)C`: the compound was classed as inactive in assay [3], in [5] and in assay [9]. Further, the Potency result in assay [4], in assay [10], in [7] and in [8] was “inactive” each time.
`O=C(Nc1ccccc1)Nc1ccnc(Cl)c1`: the compound was classed as inactive in assay [3] and in assay [5]. The Potency result in assay [4], in assay [6] and in [8] was “inactive” in each case.
Consider `O=C(O)C(F)(F)C(F)(F)C(F)(F)C(F)(F)C(F)(F)C(F)(F)C(F)(F)C(F)(F)C(F)(F)F`, for which the result in assay [3] and in assay [5] was inactive. In addition, the Potency entry in [4], in assay [10], in [7] and in assay [8] was “inactive” each time.

Source of the values: PubChem BioAssay (Tox21).
